Sampled rows, rich in hits. Any-hit rate of the full collection: about 4.1%.
Shn3 3UTR inh: reduction of Shn3 3'UTR firefly luciferase signal, primary screen, Schnurri-3 inhibitor project, cell-based, Clone20 osteoblasts, set 2; Clone20 osteoblast Shn3 3'UTR firefly luciferase, 24 h; inhibition, % at 12.5 µM; hit rate 0.52% among 360,000; AID 588674, 2011;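 active = mean inhibition of at least 75% with every replicate also reaching 75%; inconclusive = mean inhibition at least 75% but some replicate below; inactive = mean inhibition below 75%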;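 also: 0% = median of neutral control wells and 100% = pilot-screen positive control compound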
TWEAK Fn14 block: inhibitors of TWEAK-Fn14 signaling, primary screen, luciferase reporter cells, uHTS; inhibition, % at 10 µM; hit rate 2% among 360,000; TWEAK-stimulated Fn14 reporter cells, luciferase luminescence, 8 h; AID 1159606, 2016; in the data active = inhibition above about 50%
Peg3 prom inh: Peg3 promoter-driven luciferase inhibitors, primary screen, cell-based, HeLa, luciferase luminescence; inhibition, % at 20 µM; hit rate 1.7% among 360,000; AID 588405, 2011; HeLa PEG-Prom luciferase reporter, overnight;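 active = inhibition of at least 50% at 20 µM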
MITF TRPM1 inh: inhibitors of MITF-dependent TRPM1 promoter reporter, primary screen, cell-based, SK-MEL-5, single point, luciferase; hit rate 0.83% among 330,000; AID 488899, 2010; inhibition, % at 12.5 µM; SK-MEL-5 TRPM1 promoter luciferase, 24 h;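 active = mean inhibition across replicates of 60% or more, whatever share of single replicates reaches that level; inconclusive = some that reach 60%, reason not given; inactive = mean inhibition across replicates below 60%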
LMP1 NFkB inh: EBV LMP1-driven NF-kappaB luciferase reporter inhibitors, primary screen, cell-based, luminescence, single point. inhibition, % at 12.5 µM. AID 504558, 2011. LMP1-induced NF-kappaB luciferase reporter cells. hit rate 0.69% among 350,000; in the data active = inhibition above about 41%; inconclusive = no clear call, values can overlap the other calls;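 also: 0% = neutral control wells and 100% = reference inhibitor control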
TROY NFkB inh: inhibitors of TROY-driven NF-kB signaling, primary screen, Q293 LMP1-TROYcd cells, NF-kB luciferase, uHTS. Q293 LMP1-TROYcd NF-kB luciferase reporter, 4 h. inhibition, % at 10 µM. hit rate 0.98% among 360,000. AID 1347056, 2019;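 active = compounds whose plate-normalised and pattern-corrected inhibition of the luciferase reporter signal at the single screening dose is 50% or more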
Starred values were filed as active, the others as inactive; ? = inconclusive; · = no result shown.

SMILES | Shn3 3UTR inh | TWEAK Fn14 block | Peg3 prom inh | MITF TRPM1 inh | LMP1 NFkB inh | TROY NFkB inh
COc1ccc(NC(=O)COC(=O)c2c3c(nc4ccccc24)CCCC3)cc1 | 46.4 | 58.7* | 34.0 | 4.4 | 6.8 | 42.2
CCN1C(=O)/C(=C\N(C)C)c2ccccc21 | 3.6 | -18.1 | 6.9 | 9.9 | -13.1 | 1.0
Cc1oc(-c2ccoc2)nc1CN(CC1CCC(=O)N1)C(C)C (centres undefined) | -14.0 | 0.7 | 3.5 | -2.6 | 5.2 | 6.1
CC(C)CCN(C(=O)Cc1ccc(Cl)c(Cl)c1)c1c(N)n(Cc2ccccc2)c(=O)[nH]c1=O | 23.4 | -4.6 | 32.2 | 81.0* | 3.4 | 8.3
COc1ccc(NC(=O)CN2C(=O)CC(C)(C)S(=O)(=O)c3ccccc32)cc1 | -5.5 | -21.4 | -15.7 | -10.4 | -6.0 | -13.7
Cn1c(=O)n(C)c2cc(NC(=O)c3ccccc3[N+](=O)[O-])c(Br)cc21 | -11.9 | 11.8 | 6.3 | -0.7 | -3.4 | -16.4
COc1ccccc1-c1cc2nc(-c3ccccc3)cc(N3CCN(C(=O)c4ccco4)CC3)n2n1 | 68.8 | 97.6* | 73.5* | · | 34.1 | 70.0*
O=C(c1ccc([N+](=O)[O-])o1)N1CCN(c2nc3c(F)cc(F)cc3s2)CC1 | 25.7 | 21.9 | -5.1 | 79.3* | -24.4 | -4.1
CCOC(=O)C1CCCN(C2=NC(=O)/C(=C/c3ccc(N(C)C)cc3)S2)C1 (centres undefined) | -5.1 | -51.3 | -17.2 | -8.7 | 3.6 | -59.3
COc1ccc(NC(=O)C2CCCN(S(=O)(=O)c3ccc4c(c3)CCCN4C(C)=O)C2)cc1Cl (centres undefined) | 37.4 | 4.7 | 8.8 | 18.2 | 23.4 | 21.1
O=C(CNC(=O)c1ccc(Cl)cc1)NC(CO)c1ccccc1 (centres undefined) | 2.7 | 24.7 | 1.1 | 1.8 | 3.9 | -8.1
O=c1oc2ccccc2cc1-c1ccc(O)cc1 | -50.3 | -69.7 | -223.3 | -37.1 | -15.7 | -97.6
O=C(N/N=C/c1cn(-c2ccccc2)nc1-c1cc2ccccc2o1)c1ccncc1 | 10.9 | 69.6* | -98.7 | -36.0 | -4.0 | 28.2
CCN(CC)C(=O)Cn1cc(SCC(=O)NCc2ccco2)c2ccccc21 | 13.1 | 5.4 | 13.2 | -8.7 | -3.1 | 10.6
CC(C)c1ccc(Oc2cccc3c2S(=O)(=O)N(C2CCCC2)CC(COCc2ccccc2)O3)cc1 (centres undefined) | 86.5* | 10.6 | 4.0 | 11.6 | 9.3 | 20.3
COc1ccc(CNC(=O)[C@@H](NC(=O)C2CCN(S(=O)(=O)c3ccccc3)CC2)C(C)C)cc1 | 4.4 | 17.5 | 2.4 | 2.7 | -0.4 | 12.3
CCCc1ccc(OCc2ccc(C(=O)N3CCSCC3)o2)cc1 | -14.1 | -38.2 | -251.9 | -37.3 | -25.6 | -95.5
Cc1ccccc1-n1c(SCc2cc(=O)n3ccccc3n2)nc2[nH]ncc2c1=O | 12.9 | 60.2* | 2.5 | 7.3 | 13.1 | ·
CC(=O)Oc1cc2c3c(c1)/C(=C1/SC(=S)NC1=O)C(=O)N3C(C)(C)C=C2C | 0.8 | 41.1 | -39.6 | 1.1 | -5.1 | 50.4*
CCOc1ccc2nc(NC(=O)CN3CCC(n4nnc5cc(F)ccc54)CC3)sc2c1 | 12.2 | 33.1 | 4.7 | 8.8 | -1.0 | 57.5*
Cc1cc(NC(=O)COc2ccccc2)ccc1Cl | -74.3 | -3.1 | -229.2 | -28.7 | -22.9 | -66.1
COc1ccccc1Cc1c(-c2ccco2)nc2c(C)cc(Br)cn12 | 93.6* | 69.0* | 97.7* | · | · | 10.1
CCOC(=O)C(C)Sc1nc(-c2ccccc2)nc2ccccc12 (centres undefined) | 0.1 | 15.4 | 39.3 | -2.4 | -4.2 | -1.7
CC(=O)NC12CC3CC(C1)CC(C(=O)OCC(=O)c1ccc4c(c1)OCCO4)(C3)C2 | -52.9 | 58.2* | -97.6 | -13.7 | -25.9 | 53.8*
C=CC[C@@H](CC(=O)N(CCO)Cc1ccccc1)C(=O)N[C@H](COC(=O)[C@@H](CC=C)Cc1ccc(F)cc1)Cc1ccccc1 | 13.0 | 18.5 | 45.3 | -2.7 | -4.1 | 31.3
SMILES | Shn3 3UTR inh | TWEAK Fn14 block | Peg3 prom inh | MITF TRPM1 inh | LMP1 NFkB inh | TROY NFkB inh
O=C(NC(=S)N1CCCc2ccccc21)c1ccco1 | -6.6 | 51.9* | -28.1 | -8.6 | -9.3 | 52.6*
CCOc1ccc(-c2cc(C(=O)NCCCn3ccnc3)c3ccccc3n2)cc1 | -15.9 | -5.2 | -56.6 | -57.1 | -8.1 | -28.8
CN(C)c1ccc(NC(=O)c2cnsn2)cc1 | 11.3 | 73.8* | -8.2 | 3.4 | 33.5 | 31.2
CC(C)(C)c1ccc(OCC(=O)O/N=C(\N)c2ccncc2)cc1 | -3.4 | 3.1 | -136.3 | -25.1 | -6.5 | -16.3
Cn1cnc([N+](=O)[O-])c1Cl | -28.1 | -5.6 | -16.9 | -0.2 | -6.5 | -3.3
O=C1CCN(CCCN2CCC(=O)NC2=S)C(=S)N1 | -10.8 | -7.5 | -2.9 | · | -19.4 | -10.4
COc1ccccc1C(CCNCc1ccccc1)c1ccc(OC(C)C)cc1 (centres undefined) | 42.9 | -3.9 | 100.5* | 12.0 | -5.3 | -13.1
O=C(NCc1nc2ccccc2[nH]1)C1=C[C@H](c2csc3ccccc23)C[C@H](OCc2ccc(CO)cc2)O1 | 25.1 | 55.3* | 39.1 | 21.7 | 6.3 | 22.5
Cc1ccccc1OCC(O)Cn1c(=N)n(Cc2ccccc2)c2ccccc21 (centres undefined) | 87.2* | -0.2 | 110.4* | 17.7 | -3.9 | 11.4
COc1ccc2[nH]c(C)c(CCN(Cc3cccs3)C(=S)Nc3ccc(F)cc3)c2c1 | 86.2* | 5.0 | -8.0 | 8.5 | 2.0 | 11.9
O=C(O)c1ccccc1NCc1cccs1 | 4.8 | 6.8 | 24.8 | 4.5 | -3.0 | 5.3
CCc1ccc(NC(=O)COC(=O)C2(c3ccc(Cl)cc3)CCCC2)cc1 | 43.2 | 43.7 | 16.4 | 10.1 | 60.5* | 37.4
Cc1ccc(-c2c[n+]3c(n2-c2ccccc2)CCC3)cc1 | 90.6* | -4.0 | 34.7 | 48.0 | 18.9 | 11.5
N#Cc1ccc(CSc2nnc(Cc3cccs3)n2Cc2ccco2)cc1 | 4.5 | 76.0* | -2.2 | 4.1 | -7.0 | ·
Cc1cc(N2CCOCC2)n2ncc(-c3ccc(Cl)cc3)c2n1 | -2.2 | 82.4* | -166.6 | -29.7 | -21.2 | 78.7*
CCCOc1ccc(-c2cc3onc(-c4ccccc4)c3c(=O)n2C)cc1 | -18.8 | 89.0* | -96.7 | -37.1 | -23.9 | 81.4*
COc1cc(-c2nc(-c3ccccn3)no2)cc(OC)c1OC | -98.3 | -32.4 | -219.5 | -64.9 | -2.1 | -62.2

Screening data: PubChem, several laboratories
